Bioassay records as filed in PubChem.
JMJD2A Tudor inh = qHTS Assay for Inhibitors of JMJD2A-Tudor Domain; AlphaScreen JMJD2A-Tudor / H3K4me3 peptide binding; Potency, µM (top dose mostly 114 µM), for inactives: at the top dose activity change, negative = inhibition, hits mostly inhibitors; 4.4% of 390,000 active; further: on the % scale 0 is the no-effect control and ±100 the full control effect; nearly all actives have a fitted effect of over 50% in size
BAZ2B inh = qHTS Assay for Inhibitors of BAZ2B; Bromodomain adjacent to zinc finger domain protein 2B (Homo sapiens), Q9UIF8; AlphaScreen BAZ2B-H3K14Ac peptide displacement; Potency, µM (top dose mostly 114 µM), inactives show top-dose activity change, negative = inhibition, usual class: inhibitors; 4.4% of 360,000 active; AID 504333, 2011; further: on the % scale 0 is the no-effect control and ±100 the full control effect; nearly all actives have a fitted effect of over 60% in size
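Complex of BAZ2B and biotin-H3K14Ac (50 nM apiece) forms over 30 min at RT, then faces library compounds up to 110 uM for another 30 min; AlphaScreen beads added, 20 min dark incubation, luminescence read.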
12-LOX inh = Primary qHTS assay for inhibitors of human arachidonate 12S-lipoxygenase (ALOX12): Round 2. purified 12hLO, xylenol orange hydroperoxide absorbance. 1.1% of 580,000 active. Polyunsaturated fatty acid lipoxygenase ALOX12 (Homo sapiens), P18054. AID 1671190, 2021. Potency, µM (series often up to 108 µM), without a hit: at the highest dose activity change, negative = inhibition, usual class: inhibitors; further: on the % scale 0 is the no-effect control and ±100 the full control effect
Target sequence (P18054 whole entry, looked up): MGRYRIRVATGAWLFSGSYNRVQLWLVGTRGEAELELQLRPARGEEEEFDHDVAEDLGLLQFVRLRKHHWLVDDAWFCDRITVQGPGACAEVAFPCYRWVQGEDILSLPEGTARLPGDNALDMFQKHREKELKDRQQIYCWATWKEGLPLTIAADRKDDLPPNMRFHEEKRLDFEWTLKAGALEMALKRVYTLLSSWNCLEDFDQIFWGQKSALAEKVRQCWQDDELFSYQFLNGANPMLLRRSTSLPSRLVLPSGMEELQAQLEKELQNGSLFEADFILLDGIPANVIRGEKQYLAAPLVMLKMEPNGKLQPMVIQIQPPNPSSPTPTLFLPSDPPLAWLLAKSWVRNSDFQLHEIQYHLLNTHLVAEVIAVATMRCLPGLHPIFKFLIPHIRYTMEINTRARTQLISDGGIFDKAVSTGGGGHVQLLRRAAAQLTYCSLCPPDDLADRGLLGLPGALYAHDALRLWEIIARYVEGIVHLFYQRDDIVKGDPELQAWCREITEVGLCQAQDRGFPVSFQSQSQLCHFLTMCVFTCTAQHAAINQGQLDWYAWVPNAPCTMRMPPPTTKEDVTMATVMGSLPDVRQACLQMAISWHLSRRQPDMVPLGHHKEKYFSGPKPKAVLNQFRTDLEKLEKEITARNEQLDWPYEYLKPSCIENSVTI
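Purified human 12hLO at 150 nM in 25 mM Hepes, 0.01% Triton X-100, pH 7.0, preincubated 15 min at room temperature with compound. Reaction started with 40 uM arachidonic acid, 30 min at room temperature. Hydroperoxide measured by Fe-xylenol orange, 573/405 nm absorbance ratio.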
HP1b binding inh = HTS for Inhibitors of HP1-beta Chromodomain Interactions with Methylated Histone Tails; Chromobox protein homolog 1 (Homo sapiens), P83916; 0.56% of 390,000 active; AlphaScreen HP1-beta / biotin-H3K9me3 peptide binding; Potency, µM (highest dose often 114 µM), for inactives: top-dose activity change, negative = inhibition, actives largely listed as inhibitors; further: nearly all actives have a fitted effect of over 70% in size
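AlphaScreen: HP1-beta (50 nM) preformed 30 min with biotin-H3(1-18)K9me3 peptide (50 nM) in PBS pH 7.4, 0.01% Tween-20. Compound added for 30 min at RT, then streptavidin donor/nickel chelate acceptor beads (10 ug/mL) for 30 min.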
Sfp inh = qHTS Assay for Inhibitors of Bacillus subtilis Sfp phosphopantetheinyl transferase (PPTase) | 4'-phosphopantetheinyl transferase ffp (Bacillus subtilis), Q9F4F7 | Biochemical Sfp PPTase activity, qHTS | Potency, µM, without a hit: largest response in the series, negative = inhibition, actives largely listed as inhibitors | 3.5% of 310,000 active | AID 1490, 2009;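 further: the enzyme is Sfp with the accession as filed and its product quenches rhodamine fluorescence; 0% = enzyme reaction without inhibitor and -100% = no enzyme wells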
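Fluorescence-quenching assay with 15 nM Sfp, 5 uM rhodamine-CoA and 12.5 uM BHQ-2-labelled ybbR peptide in pH 7.6 Hepes/MgCl2 buffer. Enzyme was pre-incubated with compound for 15 min at room temperature. Rate was taken from the 30-min fluorescence change (525/598 nm).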
G9a inh = qHTS Assay for Inhibitors of Histone Lysine Methyltransferase G9a; Histone-lysine N-methyltransferase EHMT2 (Homo sapiens), Q96KQ7; G9a H3K9 monomethylation, AlphaScreen, 2 h; Potency, µM (titrated, usually from 102 µM), inactives show top-dose activity, negative = inhibition, actives largely listed as inhibitors; 8.8% of 350,000 active; further: on the % scale 0 is the no-effect control and ±100 the full control effect; nearly all actives have a fitted effect of over 75% in size
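AlphaScreen read-out: biotin-H3K9 peptide (500 nM) methylation by 20 nM enzyme with 20 uM SAM, 2 h at room temperature after 15 min compound preincubation; anti-monomethyl H3K9 antibody plus donor/acceptor beads, 10 min dark.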
The depositor's hits bear a star; i = inactive; ? = inconclusive; . = no result given; [ ] = dose if it differs, or a comment. Only some compounds are listed: those with a hit (about 8.7% of all), similar ones and a draw of the others. The call rests on the fitted dose curve; in most records, active means well fitted curve in the direction sought with a large enough effect; inconclusive means small, poorly fitted or top-dose-only effect, or another doubt; inactive means no such curve, though single readings can be large; an effect the other way counts as inactive or inconclusive. Potency means the concentration at half of the fitted maximal effect.

SMILES	JMJD2A Tudor inh	BAZ2B inh	12-LOX inh	HP1b binding inh	Sfp inh	G9a inh
COc1cc(OC)c2c(c1C(CCN1CCN(c3ccccc3)CC1)c1ccc(N(C)C)cc1)OC(=O)CC2c1ccc(N(C)C)cc1 (configuration not stated)	12.6µM*	.	.	?	7.4%	.
CCC(C)N(C(=O)CSc1nc2ccc(OC)cc2[nH]1)C1CCS(=O)(=O)C1 (configuration not stated)	-8.9%	7.6%	-17.4%	18.6%	.	39.8µM*
COc1ccc(/C=C2\SC(=S)N(CC(=O)OCC(=O)Nc3cc(Cl)cc(Cl)c3)C2=O)cc1	?	-37.6%	39.8µM*	-4.1%	20µM*	31.6µM*
Cc1ccc(C)c(Nc2c([N+](=O)[O-])ccc3nonc23)c1	-31.2%	3.55µM*	0.1%	?	4.5%	?
Cc1nnsc1C(=O)N[C@H]1CCN(C(=O)c2ccco2)[C@H](C(=O)N[C@@H](Cc2cccs2)C(N)=O)C1	.	.	11.6%	.	.	.
OCCNc1nc(Nc2ccccc2)nc2nccnc12	.	.	3.1%	.	.	.
COc1ccccc1[C@@H]1CN(C(=O)CCc2scnc2C)C[C@H]1C(=O)O	.	.	27.0%	.	.	.
CC(N)CCc1ccc(O)cc1 (configuration not stated)	.	.	-4.7%	.	.	.
COC(=O)C1=C(C)NC(=O)/C1=C\N(C)C	-8.2%	-11.2%	4.2%	36.2%	-4.3%	39.8µM*
O=C(CSc1nnc2scc(-c3ccccc3)n12)Nc1nsc(-c2ccccc2)n1	?	56.2µM*	?	19.8%	31.6µM*	?
COc1ccccc1-n1c(SCC(=O)NCC2CCCO2)nc2c([nH]c3ccccc32)c1=O (configuration not stated)	-29.7%	-20.6%	35.5µM*	28.9%	23.6%	2.3%
CC(=O)/C(=N/Nc1ccccc1)N1CCOCC1	-15.8%	3.3%	-7.1%	32.5%	2.0%	-19.0%[59 µM]
Cc1c(-c2ccccc2)oc2c(C(=O)NC(C)C)cccc2c1=O	.	.	-21.5%	.	.	.
CN(C)c1ccc(C(=O)NCc2coc(-c3cccs3)n2)cc1[N+](=O)[O-]	.	.	-7.7%	.	.	.
O=C(COc1ccc(F)cc1)N/N=C/c1cccc2cccnc12	89.1µM*	.	i	35.9%	.	.
COc1ccc(C2=NN3C(C2)c2ccccc2OC32C(=O)N(C)c3ccccc32)cc1 (configuration not stated)	-23.7%	-7.5%	-3.3%	15.9%	?	25.1µM*
COc1ccc(CN=C(C#N)C2=C(O)c3ccccc3C2=O)cc1	?	-37.0%	?	27.9%	3.4%	35.5µM*
COCCn1c(C)cc(C(=O)Cn2cnc3c2c(=O)n(C)c(=O)n3C)c1C	.	.	-9.4%	.	.	.
NC1(C(=O)N2CCC(c3nnc(Cn4ccnc4)n3C3CC3)CC2)CC1	.	.	36.3%	.	.	.
CC(NC(=O)c1ccc2c(c1)NC(=O)CS2)C1CC1 (configuration not stated)	.	.	-18.5%	.	.	.
O=C(O)COc1ccccc1/C=N/NC(=O)c1cccc(S(=O)(=O)N2CCOCC2)c1	39.8µM*	?	-4.9%	-0.4%	?	14.1µM*
C#CCOCCOCCOCCNc1nc(N2CCN(C(=O)[C@H](Cc3ccc(O)cc3)n3cc([C@@H](N)C(C)CC)nn3)CC2)nc(N2CCN(C(=O)[C@H](Cc3cc4ccccc4[nH]3)n3cc([C@@H](N)Cc4ccc(O)cc4)nn3)CC2)n1 (some centres not stated)	.	31.6µM*	.	.	56.2µM*	?
O=C(NCc1nc(-c2ccc(Cl)cc2)no1)c1cc2cc(Cl)ccc2o1	.	.	-28.3%	.	.	.
CCCC(=O)Nc1sc2c(c1C(=O)OCC)CC(C)(C)OC2	-10.5%	-4.5%	-4.6%	16.6%	9.6%	-8.8%[12.7 µM]
COc1ccc(OC)c(C(=O)NC(CC(N)=O)c2ccc(NC(C)C)c([N+](=O)[O-])c2)c1 (configuration not stated)	-24.5%	-37.9%	2.8%	13.1%	13.0%	?
SMILES	JMJD2A Tudor inh	BAZ2B inh	12-LOX inh	HP1b binding inh	Sfp inh	G9a inh
Nc1c(C(=O)Nc2ccc(C(=O)O)cc2)sc2nc3c(cc12)CCCC3	13.8%	-0.1%	17.8µM*	50.6%	.	?
Cc1ccc(NC(=O)CN(C)C(=O)c2ccc3[nH]c4c(c3c2)CC(C)CC4)cc1 (configuration not stated)	44.7µM*	?	79.7%	?	.	?
C#CCOCCOCCOCCNc1nc(N2CCN(C(=O)[C@H](CCC(=O)O)n3cc(C(N)CC(C)C)nn3)CC2)nc(N2CCN(C(=O)[C@H](Cc3cc4ccccc4[nH]3)n3cc(C(N)[C@H](C)CC)nn3)CC2)n1 (some centres not stated)	56.2µM*	50.1µM*	.	16.2%	2.9%	?
C=CCNC(=O)CN1CCC(c2cc3ccccc3[nH]2)CC1	.	.	18.9%	.	.	.
Cc1ccc(-c2cc(C(=O)Nc3nccs3)c3ccccc3n2)c(C)c1	-32.4%	-3.7%	-3.7%	0.5%	-8.5%	-14.8%[59 µM]
S=C(Nc1cccnc1)Nc1cccc2cnccc12	-11.7%	.	0.0%	-7.2%	11.2µM*	35.5µM*
COc1ccc(NC(=O)c2ccco2)cc1NC(=O)c1cccc(C)c1	.	.	-10.9%	.	.	.
O=S(=O)(Nc1cc(S(=O)(=O)N2CCOCC2)ccc1O)c1ccc2c(c1)OCCCO2	-32.3%	56.2µM*	?	?	.	1.26µM*
CC(C)c1[nH]nc2c1C(c1ccc(OC(=O)c3ccco3)cc1)C(C#N)=C(N)O2 (configuration not stated)	-31.0%	-28.8%	4.0%	11.7%	8.1%	50.1µM*
CCNC(=O)NC(=O)CNc1ccccc1N(C)Cc1ccccc1	.	.	7.08µM*	.	.	.
CCc1cc(C(c2cccc(OC)c2)N2CCOCC2)c(NC(=O)c2ccccc2)s1 (configuration not stated)	-22.6%	-31.0%	0.0%	28.7%	4.6%	4.7%
O=C1OC(c2ccccc2)=C/C1=C\N1CCOCC1	?	-34.9%	?	-1.4%	?	8.91µM*
